From PubChem BioAssay (Tox21)
Records with an inconclusive call do not appear. The source made the active and inactive calls. Unless noted, the call rests on the fitted dose curve; in most records, active means well fitted curve in the direction sought with a large enough effect in the repeat runs; inconclusive means weak or mixed curves; inactive means no such curve, though single readings can be large; an effect the other way counts as inactive or inconclusive.

Key:
[1] = qHTS assay to identify small molecule agonists of the estrogen receptor alpha (ER-alpha) signaling pathway in the presence of an antagonist - cell viability counter screen (AID 1259386);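 further: series mostly up to about 92 µM; cells exposed to compounds for 22 h at 37 °C before the viability read; nearly all actives have a fitted effect of over 30% in size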
Outline: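 Fluorescent CellTiter-Fluor viability signal from VM7Luc4E2 cells, with the reagent added during the final hour of a 22hr compound exposure at 37C in the presence of 10.0nM ICI-182,780.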

[2] = target: Progesterone receptor (Homo sapiens) (UniProt P06401); assay: qHTS assay to identify small molecule agonists of the progesterone receptor (PR) signaling pathway (AID 1346784; calls by dose curve; further: nearly all actives have a fitted effect of over 30% in size)
Outline: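 Agonist qHTS: compounds pinned onto 3,000 PR-UAS-bla HEK 293T cells per well in charcoal-stripped serum medium, 16hr at 37C, then beta-lactamase activity measured by LiveBLAzer FRET fluorescence after 2 hours at room temperature.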

[3] = target: Progesterone receptor (Homo sapiens) (UniProt P06401); assay: qHTS assay to identify small molecule antagonists of the progesterone receptor (PR) signaling pathway (AID 1346795; active means well fitted inhibition curve with a large enough effect in the signal ratio in the repeat runs, not every such curve was filed as active; the % refers to the signal ratio)
Outline: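 Antagonist mode with agonist R5020 at 1 nM final and 16 hr incubation at 37C. Reporter was beta-lactamase driven by UAS in HEK293T (PR-UAS-bla), 2% charcoal-stripped serum; signal from LiveBLAzer FRET substrate, 2 hr at room temperature.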

[4] = qHTS assay to identify small molecule antagonists of the progesterone receptor (PR) signaling pathway - cell viability counter screen (AID 1346798); further: series mostly up to about 92 µM; nearly all actives have a fitted effect of over 50% in size
Outline: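 Cytotoxicity read as CellTiter-Glo luminescence (30 min, room temperature) in the same wells as the beta-lactamase readout. HEK293T PR-UAS-bla cells in charcoal-stripped 2% FBS received compound and R5020, then 16 h at 37C, 5% CO2.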

[5] = qHTS assay to identify small molecule agonists of the progesterone receptor (PR) signaling pathway - cell viability counter screen (AID 1346799; calls by dose curve; further: nearly all actives have a fitted effect of over 45% in size)
Outline: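 Cytotoxicity measured by CellTiter-Glo luminescence (30 min, RT) in the same wells as the PR beta-lactamase agonist read. Those HEK293T cells had 16 h compound treatment at 37 C in 2% charcoal-stripped FBS medium.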

[6] = qHTS assay to identify small molecule antagonists of the TGF-beta/Smad signaling pathway - cell viability counter screen (AID 1346824); further: nearly all actives have a fitted effect of over 50% in size
Outline: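 Cytotoxicity counter-screen run in the same wells as the beta-lactamase Smad reporter read: CellTiter-Glo luminescence after 30 min at room temperature. HEK 293T SBE-bla cells had 5 hr compound exposure at 37 C with TGF-beta1 (0.25 ng/mL stock).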

[7] = qHTS assay to identify small molecule agonists of the TGF-beta/Smad signaling pathway - cell viability counter screen (AID 1346829); further: top concentration of the series differs between compounds; nearly all actives have a fitted effect of over 45% in size
Outline: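 Here the cytotoxicity of library compounds is measured in SBE-bla HEK 293T cells treated for 5 hr, using CellTiter-Glo added to wells already read for the beta-lactamase reporter.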

[8] = qHTS assay to identify small molecule agonists of the TGF-beta/Smad signaling pathway (AID 1346859; active means well fitted activation curve with a large enough effect in the signal ratio in the repeat runs, not every such curve was filed as active; the % refers to the signal ratio; further: series mostly up to about 77 µM)
Outline: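 Fluorescence (ex 405 nm; em 460 and 530 nm) was read 2 h after LiveBLAzer FRET substrate at RT. The preceding compound treatment of overnight-plated SBE-bla HEK293T cells lasted 5 h at 37 C.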

[9] = target: Thyrotropin-releasing hormone receptor (Homo sapiens) (UniProt P34981); assay: qHTS assay to identify small molecule antagonists of the thyrotropin-releasing hormone receptor (TRHR) signaling pathway (AID 1346877; active means well fitted inhibition curve with a large enough effect in the repeat runs, not every such curve was filed as active; further: series mostly up to about 51 µM)
Outline: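 In this cell-based calcium flux format, HEK293 cells expressing TRHR received test compound for 5 min before the agonist TRH (1 nM final). Dye loading lasted 2 h at 37 °C.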

[10] = target: Thyrotropin-releasing hormone receptor (Homo sapiens) (UniProt P34981); assay: qHTS assay to identify small molecule agonists of the thyrotropin-releasing hormone receptor (TRHR) signaling pathway (AID 1346891; calls by dose curve; further: series mostly up to about 58 µM)
Outline: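 Agonist-mode intracellular calcium readout: kinetic fluorescence over 3 min at 1 s intervals after compound addition to TRHR-HEK293 cells (18 h seeded, 2 h dye-loaded at 37 C). Fifteen concentrations, triplicates.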
On the % scale 0 is the no-effect control and ±100 the full control effect.

Progesterone receptor (Homo sapiens), sequence (P06401 whole entry, looked up): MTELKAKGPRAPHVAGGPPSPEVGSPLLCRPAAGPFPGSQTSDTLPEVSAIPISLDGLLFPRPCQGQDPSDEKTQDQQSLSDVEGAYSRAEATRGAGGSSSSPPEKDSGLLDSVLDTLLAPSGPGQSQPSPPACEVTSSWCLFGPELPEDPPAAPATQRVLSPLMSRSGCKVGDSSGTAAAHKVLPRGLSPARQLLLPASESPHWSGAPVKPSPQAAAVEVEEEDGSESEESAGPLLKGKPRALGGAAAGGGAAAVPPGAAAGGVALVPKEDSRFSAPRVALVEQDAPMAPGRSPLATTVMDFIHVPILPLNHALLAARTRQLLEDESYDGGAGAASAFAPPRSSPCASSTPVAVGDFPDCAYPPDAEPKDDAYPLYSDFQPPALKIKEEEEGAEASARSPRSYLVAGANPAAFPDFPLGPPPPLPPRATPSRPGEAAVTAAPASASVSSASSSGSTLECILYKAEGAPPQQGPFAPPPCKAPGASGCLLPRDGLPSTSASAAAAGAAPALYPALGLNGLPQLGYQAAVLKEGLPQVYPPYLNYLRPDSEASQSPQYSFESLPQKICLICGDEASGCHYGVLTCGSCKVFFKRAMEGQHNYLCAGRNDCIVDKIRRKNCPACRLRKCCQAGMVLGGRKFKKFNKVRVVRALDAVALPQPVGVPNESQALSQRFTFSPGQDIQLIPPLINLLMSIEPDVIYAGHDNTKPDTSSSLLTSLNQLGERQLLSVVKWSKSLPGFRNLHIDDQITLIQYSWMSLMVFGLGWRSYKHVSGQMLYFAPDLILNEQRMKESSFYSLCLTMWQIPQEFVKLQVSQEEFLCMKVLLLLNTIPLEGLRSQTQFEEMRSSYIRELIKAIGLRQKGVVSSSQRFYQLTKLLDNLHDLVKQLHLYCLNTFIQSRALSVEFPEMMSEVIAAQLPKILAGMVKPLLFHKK
Thyrotropin-releasing hormone receptor (Homo sapiens), sequence (P34981 whole entry, looked up): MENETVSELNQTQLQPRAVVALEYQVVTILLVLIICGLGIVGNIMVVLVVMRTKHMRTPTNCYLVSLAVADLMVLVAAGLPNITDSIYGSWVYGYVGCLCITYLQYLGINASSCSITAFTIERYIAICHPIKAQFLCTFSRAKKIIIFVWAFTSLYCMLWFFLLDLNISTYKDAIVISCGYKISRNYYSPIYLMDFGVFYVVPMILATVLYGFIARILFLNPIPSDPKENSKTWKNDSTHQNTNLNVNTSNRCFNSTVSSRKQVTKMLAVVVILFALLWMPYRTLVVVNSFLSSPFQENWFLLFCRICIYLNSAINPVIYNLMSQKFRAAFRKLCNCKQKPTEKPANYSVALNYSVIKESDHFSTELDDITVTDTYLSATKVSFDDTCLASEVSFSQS

C[C@@H](Oc1ccc(CNC(=O)c2cccnc2Oc2ccc3c(c2)OCO3)c(F)c1)C(=O)O
inactive: Potency [1] | Potency [2] | Potency [3] | Potency [4] | Potency [5] | outcome [6] | outcome [7] | outcome [8] | outcome [9] | outcome [10]

CCCCOCCOC(=O)COc1nc(Cl)c(Cl)cc1Cl
inactive: Potency [1] | Potency [2] | Potency [3] | Potency [4] | Potency [5] | outcome [6] | outcome [7] | outcome [8] | outcome [9]

CC1COc2ccccc2N1 (stereo not drawn)
inactive: Potency [1] | Potency [2] | Potency [3] | Potency [4] | Potency [5] | outcome [6] | outcome [7] | outcome [8] | outcome [9] | outcome [10]

CC(C)(C)NC(N)=O
inactive: Potency [1] | Potency [2] | Potency [3] | Potency [4] | Potency [5] | outcome [6] | outcome [7] | outcome [8] | outcome [9] | outcome [10]

C=Cc1ccccn1
inactive: Potency [1] | Potency [2] | Potency [3] | Potency [4] | Potency [5] | outcome [6] | outcome [7] | outcome [8] | outcome [9] | outcome [10]

CC(=O)OC(C)OC(=O)C(C)c1ccc(-c2ccccc2)c(F)c1 (stereo not drawn)
inactive: Potency [1] | Potency [2] | Potency [3] | Potency [4] | Potency [5] | outcome [6] | outcome [7] | outcome [8]

CCN(CC)CC(=O)Nc1c(C)cccc1C
inactive: Potency [1] | Potency [2] | Potency [3] | Potency [4] | Potency [5] | outcome [6] | outcome [7] | outcome [8] | outcome [9] | outcome [10]

CC(C(=O)O)c1ccc2c(c1)CC(=O)c1ccccc1S2 (stereo not drawn)
inactive: Potency [1] | Potency [2] | Potency [3] | Potency [4] | Potency [5] | outcome [6] | outcome [7] | outcome [8]

O=C(NCCN1CCOCC1)c1ccc(Cl)cc1
inactive: Potency [1] | Potency [2] | Potency [3] | Potency [4] | Potency [5] | outcome [6] | outcome [7] | outcome [8]

Nc1nnc(-c2cccc(Cl)c2Cl)c(N)n1
inactive: Potency [1] | Potency [2] | Potency [3] | Potency [4] | Potency [5] | outcome [6] | outcome [7] | outcome [8] | outcome [9] | outcome [10]

O=C(O)CCSSCCC(=O)O
inactive: Potency [1] | Potency [2] | Potency [3] | Potency [4] | Potency [5] | outcome [6] | outcome [7] | outcome [8] | outcome [9] | outcome [10]

COP(=O)(OC)OC(c1ccc(Cl)cc1)P(=O)(OC)OC (stereo not drawn)
inactive: Potency [1] | Potency [2] | Potency [3] | Potency [4] | Potency [5] | outcome [6] | outcome [7] | outcome [8] | outcome [9] | outcome [10]

CCC(CC)CO
inactive: Potency [1] | Potency [2] | Potency [3] | Potency [4] | Potency [5] | outcome [6] | outcome [7] | outcome [8] | outcome [9] | outcome [10]

CCCCC(CC)COCCO (stereo not drawn)
inactive: Potency [1] | Potency [2] | Potency [3] | Potency [4] | Potency [5] | outcome [6] | outcome [7] | outcome [8] | outcome [9] | outcome [10]

COC(=O)CCc1ccc(OCC(O)CNC(C)C)cc1 (stereo not drawn)
inactive: Potency [1] | Potency [2] | Potency [3] | Potency [4] | Potency [5] | outcome [6] | outcome [7] | outcome [8] | outcome [9] | outcome [10]

O=C1c2ccccc2C(=O)N1CCl
inactive: Potency [1] | Potency [2] | Potency [3] | Potency [4] | Potency [5] | outcome [6] | outcome [7] | outcome [8] | outcome [9] | outcome [10]

Cc1nc2n(c(=O)c1CCN1CCC(c3noc4cc(F)ccc34)CC1)CCC[C@H]2O
inactive: activity change, negative = cytotoxicity [1] -2.18% [at 19 µM] | activation [2] -1.98% [at 19 µM] | activity change, negative = inhibition [3] 1.27% [at 18.9 µM] | activity change, negative = cytotoxicity [4] -12.9% [at 18.9 µM] | activity change, negative = cytotoxicity [5] -13.8% [at 19 µM] | viability change, negative = cytotoxic [6] 1.49% [at 15.8 µM] | activity change, negative = cytotoxicity [7] -1.25% [at 15.8 µM] | activation [8] 0.469% [at 15.8 µM] | activity, negative = inhibition [9] -5.29% [at 10.5 µM] | activation [10] -0.0294% [at 11.8 µM]

NCCN1CCOCC1
inactive: Potency [1] | Potency [2] | Potency [3] | Potency [4] | Potency [5] | outcome [6] | outcome [7] | outcome [8] | outcome [9] | outcome [10]

O=C(O)c1cc(Cl)cc([N+](=O)[O-])c1Cl
inactive: Potency [1] | Potency [2] | Potency [3] | Potency [4] | Potency [5] | outcome [6] | outcome [7] | outcome [8] | outcome [9] | outcome [10]

O=P(O)(O)OP(=O)(O)O
inactive: Potency [1] | Potency [2] | Potency [3] | Potency [4] | Potency [5] | outcome [6] | outcome [7] | outcome [8] | outcome [9] | outcome [10]

COc1cc(C(=S)N2CCOCC2)cc(OC)c1OC
inactive: Potency [1] | Potency [2] | Potency [3] | Potency [4] | Potency [5] | outcome [6] | outcome [7] | outcome [8] | outcome [9] | outcome [10]

CC(C)(C)c1cc(CCC(=O)NN)cc(C(C)(C)C)c1O
inactive: Potency [1] | Potency [2] | Potency [3] | Potency [4] | Potency [5] | outcome [6] | outcome [7] | outcome [8] | outcome [9] | outcome [10]

CC(CO)c1ccccc1 (stereo not drawn)
inactive: Potency [1] | Potency [2] | Potency [3] | Potency [4] | Potency [5] | outcome [6] | outcome [7] | outcome [8] | outcome [9] | outcome [10]

C=C(C)C(=O)OCCOP(=O)(O)OCCOC(=O)C(=C)C
inactive: Potency [1] | Potency [2] | Potency [3] | Potency [4] | Potency [5] | outcome [6] | outcome [7] | outcome [8] | outcome [9] | outcome [10]
